Results reported in PubChem BioAssay (NCATS).
Inconclusive results are not listed. A call without a number means that no potency is given here. Active and inactive are the calls of the source. The call rests on the fitted dose curve; in most records, active means well fitted activation curve with a large enough effect; inconclusive means small, poorly fitted or top-dose-only effect; inactive means flat fitted curve, though single readings scatter.

Assay: Validation screen for small molecules that induce DNA re-replication in SW480 colon adenocarcinoma cells (AID 504364)
Conditions: DNA re-replication phenotype (high-content imaging); series mostly up to 46.1 µM
Excerpt: H Molecular Libraries Probe Production Network [MLPCN]
NIH Chemical Genomics Center [NCGC]
Assay Provider: Melvin DePamphilis, NICHD, NIH
Eukaryotic cells normally restrict genome duplication to once per cell division. When this process is aberrant, DNA re-replication occurs when cells reinitiate DNA replication before the first round of replication is complete. DNA re-replication induces the DNA damage response, arrests cell proliferation, and triggers apoptosis. The cell cycle components cyclin A, Cdt-1, Cdc6 and geminin are critical regulators of this process and their misregulation results in DNA re-replication in normal and cancer cells. To identify compounds that induce re-replication in normal cells, an image-based assay was used to measure DNA content of nuclei, as detected by the fluorescent DNA binding dye, Hoechst. Cell nuclei were imaged by a fluorescence scanning plate imager and compounds that induce DNA re-replication were identified by the increase of nuclei with elevated fluorescence intensity.#
For screening, 250 cells in 5 uL/well were dispensed into black clear 1536-well plates (Aurora) using a solenoid-based dispenser. Following transfer of 23 nL compound or DMSO vehicle by a pin tool, the plates were incubated 48 hr at 37 C and 5% CO2. After addition of 1 uL/well Hoescht stain, the plates were incubated 40 min at 37 C, 5% CO2 and total intensity of fluorescent objects (nuclei) were enumerated by an Acumen Explorer Ex3 (TTP LabTech) fluorescence scanning plate imager (405 nm excitation, 500-530 nm emission).
Keywords: NIH Roadmap, MLPCN, MLI, MLSMR, qHTS, NCGC, DNA replication, cancer

**Q.** With COC(=O)[C@H](NC(=O)c1cc(-c2ccccc2)nc2ccccc12)c1ccccc1 as the molecule, how does the Potency read?
**A.** inactive

**Q.** For COc1cc(CNC(=O)CCCCCCC(C)C)ccc1O, which Potency is on record?
**A.** inactive

**Q.** With O=C(O)c1cccnc1C(=O)O as the molecule, how does the Potency read?
**A.** inactive

**Q.** For O=C(O)C1CCNCC1, which Potency is on record?
**A.** inactive

**Q.** Which Potency does the source give for Cn1c(=O)c2[nH]c(C3CCCC3)nc2n(C)c1=O here?
**A.** inactive

**Q.** For CCCCOc1cc(CC2CNC(=O)N2)ccc1OC (stereo not given), which Potency is on record?
**A.** inactive

**Q.** For C[C@@H](NCCc1ccc(O)cc1)[C@@H](O)c1ccc(O)cc1, which Potency is on record?
**A.** inactive

**Q.** Which Potency does the source give for CCCc1c(-c2ccc(O)cc2)nn(-c2ccc(O)cc2)c1-c1ccc(O)cc1 here?
**A.** inactive

**Q.** For CC(N)=NCCCC[C@@H](N)C(=O)O, which Potency is on record?
**A.** inactive

**Q.** Which Potency does the source give for N[C@H](C(=O)O)[C@H]1C[C@@H]1C(=O)O here?
**A.** inactive

**Q.** With C=CCN1CCc2cc(O)c(O)cc2C(c2ccccc2)C1 (stereo not given) as the molecule, how does the Potency read?
**A.** inactive

**Q.** With CC(N)(Cc1ccc(O)c(O)c1)C(=O)O (stereo not given) as the molecule, how does the Potency read?
**A.** inactive

**Q.** With OC[C@H]1NC[C@@H](O)[C@@H]1O as the molecule, how does the Potency read?
**A.** inactive

**Q.** Which Potency does the source give for CC(C)C[C@H](NC(=O)[C@H](O)[C@H](N)Cc1ccccc1)C(=O)O here?
**A.** inactive

**Q.** Which Potency does the source give for O=C(O)C1CN(CCCP(=O)(O)O)CCN1 (stereo not given) here?
**A.** inactive

**Q.** With Nc1ncnc2c1ncn2C1CCCO1 (stereo not given) as the molecule, how does the Potency read?
**A.** inactive

**Q.** Which Potency does the source give for C[C@H](O)C(=O)C1=Nc2c(nc(N)[nH]c2=O)NC1 here?
**A.** inactive

**Q.** Which Potency does the source give for CC(C)(C)NCC(O)COc1cccc2[nH]c(=O)[nH]c12 (stereo not given) here?
**A.** inactive

**Q.** For NCCCNCCCCNCCCN, which Potency is on record?
**A.** inactive

**Q.** For CC(N)(Cc1ccc(O)cc1)C(=O)O (stereo not given), which Potency is on record?
**A.** inactive

**Q.** Which Potency does the source give for O=C1C2C=CC=CC2=NC(=S)N1CCN1CCC(=C(c2ccc(F)cc2)c2ccc(F)cc2)CC1 (stereo not given) here?
**A.** inactive

**Q.** For CC#CCOC(=O)c1c(C)nc2sc3c(c2c1N)CCC(O)C3 (stereo not given), which Potency is on record?
**A.** inactive

**Q.** Which Potency does the source give for Nc1ccc(CCNc2ncnc3c2ncn3C2OC(CO)C(O)C2O)cc1 (stereo not given) here?
**A.** inactive

**Q.** For c1ccc2nc(C3=NCCN3)ccc2c1, which Potency is on record?
**A.** inactive

**Q.** For CC1=C(C(=O)O)N2C(=O)[C@@H](NC(=O)C(N)C3=CCC=CC3)[C@H]2SC1 (stereo not given in full), which Potency is on record?
**A.** inactive

**Q.** With COC(=O)C(C)(N)Cc1ccc(O)cc1 (stereo not given) as the molecule, how does the Potency read?
**A.** inactive

**Q.** For COc1cc2c(CCNC(C)=O)c[nH]c2cc1O, which Potency is on record?
**A.** inactive

**Q.** For Cn1c(=O)c2[nH]c(-c3ccc(S(=O)(=O)O)cc3)nc2n(C)c1=O, which Potency is on record?
**A.** inactive

**Q.** With O=C(OCCN1CCOCC1)C1(c2ccccc2)CCCCC1 as the molecule, how does the Potency read?
**A.** inactive

**Q.** For CC(C)C[C@H](NC(=O)C1OC1C(=O)O)C(=O)NCCCCN=C(N)N (stereo not given in full), which Potency is on record?
**A.** inactive

**Q.** With NC(=O)c1ccccc1 as the molecule, how does the Potency read?
**A.** inactive

**Q.** Which Potency does the source give for C=CCn1c(=O)c2c(nc(-c3ccc(S(=O)(=O)O)cc3)n2C)n(C)c1=O here?
**A.** inactive

**Q.** With Cc1ccc([N+](=O)[O-])cc1S(=O)(=O)N(C)C as the molecule, how does the Potency read?
**A.** inactive

**Q.** Which Potency does the source give for Oc1cc2c(cc1O)C(c1ccccc1)CNCC2 (stereo not given) here?
**A.** inactive

**Q.** For CC(C)NC[C@H](O)COc1ccc(CC(N)=O)cc1, which Potency is on record?
**A.** inactive

**Q.** Which Potency does the source give for CCCN(CCc1ccccc1)C1CCc2c(O)cccc2C1 (stereo not given) here?
**A.** inactive

**Q.** Which Potency does the source give for C=CC[C@H](N)C(=O)O here?
**A.** inactive

**Q.** Which Potency does the source give for CNc1ncnc2c1ncn2[C@H]1C[C@H](OP(=O)(O)O)[C@@H](COP(=O)(O)O)O1 here?
**A.** inactive

**Q.** For CNCCNS(=O)(=O)c1cccc2cnccc12, which Potency is on record?
**A.** inactive

**Q.** Which Potency does the source give for CC(C)Cn1c(=O)n(C)c(=O)c2[nH]cnc21 here?
**A.** inactive
